# Bioassay records as filed in PubChem.
# Shown are actives, neighbours in structure and some others; about 1.9% of the full set was active somewhere.
# HSF-1 act = HSF-1 activators, primary screen, NIH3T3-HGL cells, MG132 stress, luminescence, single point; NIH3T3-HGL HSF-1 luciferase reporter, 8 h; 100% = twice DMSO control signal; AID 504408, 2011; 300,000 tested, 1.7% active; activation, % at 9 µM;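 active means mean replicate activation of at least 50% with a set share of replicates each reaching 50%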;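 further: 0% = median of the neutral control wells and 100% = twice that signal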
# Hsp70 activator = Hsp70 transcriptional activators, primary screen, cell-based, HeLa, Hsp70 promoter luciferase, luminescence, 10 µM | 200,000 tested, 0.04% active | AID 1203, 2008 | HeLa Hsp70 promoter luciferase reporter; scaled: vehicle 0, proteasome-inhibitor control 100% | activation, % at 10 µM;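 active means activation above the mean across all tested compounds plus 3 SD, cutoff set per campaign, cut at about 5.5% in these data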;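 further: 100% = MG132 at 30 µM as the positive control and 0% = DMSO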
# zVAD death inh = inhibitors of zVAD-triggered necroptosis, primary screen, L929 cells; AID 1377, 2008; 220,000 tested, 0.38% active; viability rescue, % at 10 µM; L929 zVAD necroptosis rescue, ATP luminescence, 24 h; with zVAD 60 µM;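 active means activation, scaled between plate controls, above about 75%, limit read from the data; inactive means activation under that limit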;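 further: 0% = zVAD with DMSO and 100% = DMSO alone without zVAD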
# TNF necrop inh = inhibitors of TNF-alpha triggered necroptosis, primary screen, cell-based, Jurkat FADD-/-, single concentration. AID 463075, 2010. activation (protection from cell death), % at 10 µM. 220,000 tested, 0.068% active. Jurkat FADD-/- TNF necroptosis rescue, ATP luminescence, 24 h; 0 = TNF only, 100 = no-TNF cells;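 active means activation, meaning protection from cell death, of at least 50% relative to plate controls; inactive means activation below 50%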;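 further: necroptosis triggered by 40 ng/mL TNF-alpha added together with compound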
# Numbers without * were called inactive; / = not tested or not shown.
SMILES,HSF-1 act,Hsp70 activator,zVAD death inh,TNF necrop inh
Clc1cc(Br)ccc1OCCOCCOc1cccc2cccnc12,17.8,-0.5,0.6,0.9
COc1cc(NC(=O)CC(C)C)ccc1NC(=O)c1ccco1,53.6*,-0.1,0.1,0.6
COc1ccc(-c2cc(=Nc3ccc(C(=O)O)cc3)c3cc(C)ccc3o2)cc1,57.2*,-0.1,12.3,0.3
Cc1cccc(NC(=O)CSc2nc(N)cc(N)n2)c1,-7.2,-0.2,0.1,-0.3
COc1ccccc1NC(=O)C(=O)N/N=C(\C)CC(=O)Nc1ccccn1,6.5,0.5,1.6,-0.5
O=C(/C=C/c1ccc2c(c1)OCO2)c1ccccn1,60.2*,/,1.3,-7.0
OCc1c(OCc2cccc(F)c2)ccc2ccccc12,62.0*,/,/,/
CCN(CC)C(=O)Cn1cc(S(=O)(=O)CC(=O)Nc2ccccc2C)c2ccccc21,26.6,/,/,/
O=C(CN(Cc1ccccc1)S(=O)(=O)c1ccc(F)cc1)NCc1ccccn1,8.4,/,/,/
Cc1ccc(S(=O)(=O)N/N=c2\oc3ccccc3cc2C(=O)Nc2cccc(C)c2)cc1,58.0*,-0.4,0.6,0.5
C=C1C(=O)[C@@]23[C@H](O)C[C@@H]4C(C)(C)CC[C@H](O)[C@]4(C)[C@@H]2C[C@H](O)[C@@H]1[C@H]3O,-1.7,-0.4,1.4,-23.3
Nc1nnc(SCc2c(F)cccc2Cl)s1,77.3*,/,0.4,0.0
Cc1cccc(C)c1NC(=O)C(C)N1CCCC1 (centres undefined),75.0*,/,/,/
COc1ccc(Br)cc1CN(C)C(=O)c1cnc(C)cn1,10.9,/,/,/
CC1CCc2c(sc(NC(=O)CSc3nnc(-c4ccccc4)o3)c2C#N)C1 (centres undefined),53.2*,-0.2,0.6,-0.3
Cc1ccc(Nc2ncnc(N)n2)cc1C,13.0,0.3,47.1,-0.3
COc1ccccc1NC(=O)C(=O)Nc1ccccn1,58.8*,-0.2,-0.1,-2.6
COc1cc(NC(=O)c2cccs2)ccc1NC(=O)Cc1ccccc1,9.3,/,/,/
O=C(Nc1ccc2c(c1)Cc1ccccc1-2)c1ccco1,56.2*,0.4,3.1,1.1
O=C(CCc1nc2ccccc2s1)NC1CCOC1=O (centres undefined),11.5,/,0.3,-0.6
COC(C[C@@H]1O[C@@H]1[C@@H](O)COCc1ccccc1)OC,7.6,/,-0.5,0.7
Nc1cc(N)cc(C(=O)OCC(=O)Nc2cc(S(=O)(=O)N3CCCCC3)ccc2Cl)c1,3.4,0.0,-0.8,-3.9
CS(=O)(=O)c1ccc(C(=O)OCc2nnc(-c3ccccc3)o2)cc1[N+](=O)[O-],225.1*,0.1,-1.8,0.2
Nc1cnn(Cc2ccccc2F)c1,24.5,0.3,-1.2,-0.2
CCC(=O)n1nc(-c2cccnc2)nc1NCc1cccs1,-93.4,0.1,72.6,1.0
SMILES,HSF-1 act,Hsp70 activator,zVAD death inh,TNF necrop inh
Cc1ccc(-n2ncc3c2CC(C)(C)CC3NC(=O)CCN2CCCO2)cc1 (centres undefined),-10.4,/,/,/
COCCNC(=O)/C(C#N)=C/c1c(N2CCN(C)CC2)nc2ccccn2c1=O,-0.2,/,/,/
c1ccc(C2=Nc3ccccc3SC2c2nc3ccccc3[nH]2)cc1 (centres undefined),83.8*,0.8,-1.2,-1.8
CS(=O)(=O)c1ccccc1C(=O)Nc1cccc2ncccc12,8.3,/,/,/
COCCN(Cc1cc2ccc(C)c(C)c2nc1Cl)C(=O)N1CCOCC1,55.3*,-0.2,0.3,0.6
Cc1ccccc1NC(=O)CSc1nc2ccccc2c(=O)n1CC1CCCO1 (centres undefined),8.9,/,/,/
COc1cccc(/C=N/NC(=O)c2cccs2)c1,62.9*,/,2.4,1.1
Cc1ccccc1/C=N/NC(=O)c1sccc1C,55.2*,-0.1,0.1,0.0
Cc1ccc(Nc2nc(CSc3nnnn3-c3ccccc3)cs2)cc1,70.1*,-0.1,-0.2,30.5
Cc1ccc(-c2nn(-c3ccccc3)cc2NC(=O)CCl)cc1,39.7,-0.2,5.0,-12.2
O=C(c1ccc(-c2cc(Cl)ccc2Cl)o1)N1CCOCC1,3.2,0.1,3.1,-0.1
COC(=O)CSc1nc2cc(OC)ccc2cc1C#N,58.0*,0.6,-0.2,-12.7
COc1ccc2c(c1)-c1nc(/N=C/c3c(O)ccc4ccccc34)sc1CC2,63.4*,-0.1,1.2,-2.8
Cc1ccc(-n2cc(CNCCN3CCOC3=O)c(-c3cccc(C)c3)n2)cc1,69.0*,-0.3,2.6,3.5
O=[N+]([O-])c1ccc(S(=O)(=O)N2CCSC2c2ccco2)cc1 (centres undefined),50.6*,/,0.8,0.3
